Screening results as filed in PubChem BioAssay.
KAT2A inh = GCN5L2 (KAT2A) acetyltransferase inhibition. GCN5L2 HAT assay, ThioGlo1 CoA-SH fluorescence. Potency, µM (titrated, usually from 58.9 µM), usual class: inhibitors. actives 0.21% (n = 390,000)
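Free CoA generated was detected with ThioGlo1 (50uM) fluorescence at Ex340nm/Em540nm, read immediately and after 20 min at room temperature. Enzyme, 20 nM in HEPES pH 7.5 buffer, saw compounds 15 min before adding 75uM H3(1-25) peptide and 70uM acetyl-CoA.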
PLK1 PBD inh = blocks phosphopeptide binding to human PLK1 polo-box domain; Plk1 PBD binding of FITC phosphopeptide, fluorescence polarization; Potency, µM, hits mostly inhibitors; actives 2.8% (n = 360,000); also: series mostly up to about 57 µM; nearly all actives have a fitted effect of over 65% in size
ALOX12 inh = inhibitors of human 12S-lipoxygenase ALOX12; actives 1.1% (n = 580,000); P18054; purified 12hLO, xylenol orange hydroperoxide absorbance; AID 1671190; Potency, µM (series often up to 108 µM), actives largely listed as inhibitors
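Purified human 12hLO (150 nM final) in 25 mM Hepes, 0.01% Triton X-100, pH 7.0 was preincubated 15 min at room temperature with compound. Then 40 uM arachidonic acid was added, 30 min. Hydroperoxide was read by Fe-XO absorbance ratio 573/405 nm.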
VDR inh = vitamin D3 receptor (human) inhibition; Potency, µM, usual class: inhibitors; P11473; actives 0.93% (n = 400,000); VDR-SRC2-3 peptide fluorescence polarization, 2 h; AID 504847
Target sequence (P11473 whole entry, looked up): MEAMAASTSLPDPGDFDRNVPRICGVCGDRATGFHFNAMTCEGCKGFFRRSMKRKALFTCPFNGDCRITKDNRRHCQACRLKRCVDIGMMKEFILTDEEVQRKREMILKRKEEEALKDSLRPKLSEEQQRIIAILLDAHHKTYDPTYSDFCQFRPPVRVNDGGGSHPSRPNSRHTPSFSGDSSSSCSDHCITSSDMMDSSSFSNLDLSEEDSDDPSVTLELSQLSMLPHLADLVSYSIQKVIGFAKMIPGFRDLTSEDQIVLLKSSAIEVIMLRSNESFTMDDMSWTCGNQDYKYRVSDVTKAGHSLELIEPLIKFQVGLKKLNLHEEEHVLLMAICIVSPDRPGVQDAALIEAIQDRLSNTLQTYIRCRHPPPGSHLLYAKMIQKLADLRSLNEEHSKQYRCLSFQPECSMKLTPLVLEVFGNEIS
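FP read-out; VDR + SRC2-3 coactivator peptide; 23 nl compound by pintool; 2 h RT incubation; reagents held at 4 deg C, protected from light.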
Hits are given with their value; i = inactive; ? = inconclusive; nt = not tested or not shown; [ ] = dose if it differs, or a comment. In the library only some 3% were active in any assay of this set; here they are far more common. Calls follow the shape of the dose curve; as a rule, active = well fitted curve in the direction sought with a large enough effect; inconclusive = small, poorly fitted or top-dose-only effect, or another doubt; inactive = no such curve, though single readings can be large; an effect the other way counts as inactive or inconclusive.

SMILES	KAT2A inh	PLK1 PBD inh	ALOX12 inh	VDR inh
O=S1(=O)CC(N2CCCCC2)CN1Cc1cn(Cc2ccc(Cl)cc2)nn1 (stereo not given)	nt	i	i	nt
O=[N+]([O-])c1ccc(S(=O)(=O)Nc2nnc(C3CCCCC3)s2)cc1	i	i	?	i
O=C1ON=C(c2cccc([N+](=O)[O-])c2)/C1=C/c1ccc(O)cc1	i	1.5µM	7.9µM	?
CCN1C(=O)N[C@@H](c2cccc(F)c2)C(C(C)=O)=C1C	nt	i	i	i
N#Cc1ccccc1OCc1cn(CC(=O)c2ccc(O)cc2)nn1	nt	24µM	?	?
COc1ccc(C(c2nnnn2Cc2cccs2)N2CCN(c3ccc(F)cc3)CC2)cc1OC (stereo not given)	i	21µM	?	i
O=C(O)C(S)[C@@H](S)C(=O)O (stereo not given in full)	7.08µM	nt	nt	3.98µM
O=C(N/N=C/C=C/c1ccco1)c1cccnc1	i	i	i	?
CCOC(=O)Cc1csc(NC(=O)NC2(C(F)(F)F)Oc3ccc(Cl)cc3O2)n1 (stereo not given)	i	16.8µM	?	?
O=C(NC1CC1)C(Sc1ccc2ccccc2c1)c1ccc(F)cc1 (stereo not given)	nt	nt	i	nt
O=S(=O)(c1ccc(S(=O)(=O)N2CCCC2)cc1)N1CCCCC1	i	i	nt	i
CCCNC(=O)C(C)NC(=O)Cc1ccc(S(=O)(=O)N2CCCCC2)cc1 (stereo not given)	nt	nt	20µM	nt
CCOc1ccc(N2C(=O)CC(Sc3nccc(C)n3)C2=O)cc1 (stereo not given)	i	27µM	i	i
O=C(CSc1ccccn1)c1ccc(C2CC2(Cl)Cl)cc1 (stereo not given)	nt	nt	i	nt
CC(C)CCSc1cc(NCCO)c([N+](=O)[O-])c2nonc12	i	i	i	i
C=CCNC(=S)Nc1cc(Cl)ccc1Cl	nt	nt	i	nt
CN1CCN(Cc2ccc(-c3ccc(C(C)(C)C#N)cc3)nc2)CC1	nt	nt	20µM	nt
COC(=O)Cc1c(C)c2ccc(OCc3ccccc3Cl)cc2oc1=O	nt	nt	i	nt
O=C(CCc1ncc(-c2ccc(Cl)cc2)o1)N1CCC(C(=O)N2CCOCC2)CC1	nt	nt	i	nt
COc1ccc(F)cc1S(=O)(=O)N1CCc2ccccc2C1	nt	i	i	nt
CCC(C)NC(=O)Cc1ccc(S(=O)(=O)N2CCCCC2)cc1 (stereo not given)	nt	nt	i	nt
CCN1c2cc(C(=O)NCc3ccc(Cl)cc3)ccc2C(=O)N2CCCCC21 (stereo not given)	nt	nt	i	nt
Cc1nc(C(F)(F)F)ccc1C(=O)N1CCC1(C)C(=O)NS(=O)(=O)c1cccc(F)c1 (stereo not given)	nt	i	44.7µM	nt
O=C(N[C@@H]1CN(c2ncccn2)C[C@H]1CO)c1ccc2c(c1)OCO2	nt	nt	i	nt
CC(C)CNC(=O)C1CCc2sc(C(=O)N3CCCCCC3)cc2C1 (stereo not given)	nt	nt	i	nt
SMILES	KAT2A inh	PLK1 PBD inh	ALOX12 inh	VDR inh
CN(CC(=O)Nc1cccc(F)c1)C(=O)CNS(=O)(=O)c1ccc(N(C)C)c([N+](=O)[O-])c1	i	15µM	?	?
O=C1C(Cl)=C(Nc2ccccc2O)C(=O)N1CCc1ccccc1	i	4.2µM	?	i
CCCc1noc(-c2ccn3c(CNC(=O)c4ccccc4F)nnc3c2)n1	nt	nt	50µM	nt
COc1ccc(OCc2cc(C(=O)N(C)CCC3CCOCC3)no2)c(Cl)c1	i	26.7µM	i	?
CCC(C)[C@H](NC(=O)NCCC1=CCCCC1)C(=O)O (stereo not given in full)	i	23.8µM	i	?
COc1cc(OC)c(NS(=O)(=O)c2ccc3c(c2)NC(=O)CCS3)cc1Cl	i	nt	?	i
N#C/C(=C\c1c(Oc2ccc(Cl)cc2)nc2ccccn2c1=O)C(=O)NC1CCS(=O)(=O)C1 (stereo not given)	i	i	i	50µM
CC(NC(=O)c1cc2ccccc2[nH]1)c1ccccc1 (stereo not given)	nt	nt	i	nt
CCCCn1nc(C(=O)N2CCC(n3c(=O)[nH]c4ccccc43)CC2)c2ccccc2c1=O	nt	nt	i	nt
Cc1ccc(Cc2c[nH]c(=S)s2)cc1	i	6.7µM	35µM	i
Nc1ccccc1SSc1ccccc1N	?	0.6µM	?	10µM
FC(F)(F)c1cc(-c2ccccc2)nc(SCc2ccncc2)n1	nt	nt	i	nt
Cc1ccc(S(=O)(=O)N2[C@@H](c3cccc(Cl)c3)C(C(=O)O)=CC[C@H]2c2ccc(Cl)cc2)cc1	i	27µM	?	i
O=C(Nc1ccc(Cl)cc1)[C@@H]1[C@@H]2C(=O)N(c3ccc(Cl)cc3)C(=O)[C@@H]2[C@H]2C=CC=NN21	i	23.8µM	?	?
Nc1nc(-c2ccc3c(c2)OCCO3)c(CC(=O)O)s1	35µM	i	i	i
COc1ccccc1/C=c1\sc2nc(-c3ccccc3OC)nn2c1=O	i	i	i	i
Cn1c(C(=O)N2CCN(C(=O)c3ccccc3F)CC2)cc2ccccc21	nt	nt	i	nt
CC(=O)c1cccc(NC(=O)c2cc(=O)[nH]c3ccccc23)c1	i	19µM	i	i
CCCCn1c(NS(=O)(=O)c2ccc(C)cc2)c(S(=O)(=O)c2ccccc2)c2nc3ccccc3nc21	i	9.5µM	i	?
COC(=O)C1=C(C)N(Cc2ccccc2)C(=S)N[C@H]1c1cccc(C(F)(F)F)c1	i	i	?	i
N#C/C(=C\c1c(Oc2ccc(Br)cc2)nc2ccccn2c1=O)c1nc2ccccc2s1	i	nt	?	39.8µM
C=C(C)CSc1cc(C)c(C#N)c2nc3ccccc3n12	?	27µM	?	i
COc1ccc(N2CCN(C(=O)CCc3nnc4ccc(N5CCC(C)CC5)nn34)CC2)cc1	i	i	i	i
C=CC(=O)OCCSc1nc(N2CCOCC2)nc(N2CCOCC2)n1	nt	nt	i	nt
CSc1cccc(N2CC(C(=O)Nc3cccc(S(=O)(=O)N4CCCC4)c3)CC2=O)c1 (stereo not given)	i	i	28µM	i
COc1ccc(/C=C2\CCn3c2nc2cc(C(=O)O)ccc2c3=O)cc1O	i	i	i	i
CC1(C)C2CC=C(/C=N/NC(=S)NCCc3ccccc3)C1C2 (stereo not given)	i	i	45µM	i
